The values below come from ChEMBL document CHEMBL1201862, “PubChem BioAssay data set” (2004).

In all, about 400,000 compounds went through this assay and about 2,100 (0.53%) were called active. Another 14% or so got no clear call; they are omitted. The rule behind the calls is not given here. For the sample, actives were picked, then their nearest neighbours and some compounds at random.

Ataxin-2 (Homo sapiens), sequence (Q99700 whole entry): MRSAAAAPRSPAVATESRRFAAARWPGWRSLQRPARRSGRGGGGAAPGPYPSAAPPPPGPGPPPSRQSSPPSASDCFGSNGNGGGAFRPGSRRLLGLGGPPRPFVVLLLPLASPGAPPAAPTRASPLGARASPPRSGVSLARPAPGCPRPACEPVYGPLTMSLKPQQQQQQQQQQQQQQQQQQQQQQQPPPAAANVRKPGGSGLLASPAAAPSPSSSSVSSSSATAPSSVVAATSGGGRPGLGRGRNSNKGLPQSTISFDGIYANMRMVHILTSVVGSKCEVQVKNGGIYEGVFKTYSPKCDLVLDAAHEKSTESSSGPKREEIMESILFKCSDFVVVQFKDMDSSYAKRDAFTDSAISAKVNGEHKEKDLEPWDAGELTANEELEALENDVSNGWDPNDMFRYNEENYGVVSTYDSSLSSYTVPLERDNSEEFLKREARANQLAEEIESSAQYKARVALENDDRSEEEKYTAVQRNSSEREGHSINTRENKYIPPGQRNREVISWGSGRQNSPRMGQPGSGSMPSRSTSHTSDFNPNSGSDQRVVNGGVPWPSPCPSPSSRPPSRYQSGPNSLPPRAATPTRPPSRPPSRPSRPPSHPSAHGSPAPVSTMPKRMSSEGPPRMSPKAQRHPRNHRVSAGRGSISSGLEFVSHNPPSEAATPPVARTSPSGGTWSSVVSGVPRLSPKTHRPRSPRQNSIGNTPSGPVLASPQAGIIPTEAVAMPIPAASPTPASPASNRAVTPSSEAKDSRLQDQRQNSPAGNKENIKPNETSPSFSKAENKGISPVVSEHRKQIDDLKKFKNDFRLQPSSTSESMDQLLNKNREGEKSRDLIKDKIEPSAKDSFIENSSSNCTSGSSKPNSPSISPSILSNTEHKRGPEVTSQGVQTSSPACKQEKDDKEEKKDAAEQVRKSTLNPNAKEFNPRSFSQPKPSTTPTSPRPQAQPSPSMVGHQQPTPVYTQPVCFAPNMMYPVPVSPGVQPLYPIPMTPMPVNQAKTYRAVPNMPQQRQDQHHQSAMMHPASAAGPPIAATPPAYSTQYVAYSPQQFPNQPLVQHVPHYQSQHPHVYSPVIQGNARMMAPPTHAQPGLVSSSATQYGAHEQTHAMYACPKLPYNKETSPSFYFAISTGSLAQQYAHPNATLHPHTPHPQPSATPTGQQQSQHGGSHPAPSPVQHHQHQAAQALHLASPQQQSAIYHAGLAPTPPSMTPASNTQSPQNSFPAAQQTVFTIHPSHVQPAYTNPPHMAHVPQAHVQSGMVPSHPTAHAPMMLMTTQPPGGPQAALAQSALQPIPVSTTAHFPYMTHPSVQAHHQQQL

This experiment concerns the target Ataxin-2 (Homo sapiens) (UniProt Q99700). As to the kind of experiment: qHTS for Inhibitors of ATXN expression. It counts as functional.
Regarding `COc1ccc(-c2cc(C(=O)Nc3cc(S(N)(=O)=O)ccc3C)c3ccccc3n2)cc1OC`, the Potency result was “inactive”.

`CCn1c(C(C)NC(C)=O)nc2ccccc21` (stereo unspecified): the Potency result was “inactive”.

On to `Fc1ccc(-c2cc(C(F)(F)C(F)F)n[nH]2)cc1`, for which the Potency result is “inactive”. Then `Cc1c(Cc2ccccc2)sc(/N=C/c2ccc3ccccc3c2)c1C(N)=O`, with “inactive”; and `COc1cc(/C=C(\C#N)c2nc3ccccc3n2C)cc(OC)c1O`, with “inactive”; and `COCc1cc(C)nc2sc(C(=O)Nc3ccccc3F)c(N)c12`, with “inactive”. For `Cc1cc2c(cc1C)N(C(=O)CCl)CCN2C(=O)CCl` the value was 35.5 µM (active).

`Cc1cc(N2CCCC2)c(F)cc1/C=C\[N+](=O)[O-]`: the Potency entry is “inactive”.

On to `CC(C)CC1C(=O)N(Cc2cn(Cc3ccco3)nn2)CCS(=O)(=O)N1Cc1ccc(-c2cccc(CO)c2)cc1` (stereo unspecified), for which the Potency is 35.5 µM (active). For `NC(=O)CC(NC(=O)c1ccc(Br)cc1)c1ccc(NC2CCCCCCC2)c([N+](=O)[O-])c1` (stereo unspecified) the value was 31.6 µM (active); for `Nc1cc(C(F)(F)F)cc([N+](=O)[O-])c1N`, “inactive”; for `O=C(Nc1cccc(Br)c1)C1CCCC1`, “inactive”.

For `CC(C)(C)c1cc(C(=O)NNc2cccc(Cl)c2)n(Cc2ccccc2)n1`, the Potency result is “inactive”. With `COc1ccc(Cc2nnc(S)n2NC(=O)Nc2ccc(C)cc2)cc1`, the Potency result is “inactive”.

As for `COc1ccc(-c2c(C)c3ccc(O)c(CN4CCOCC4)c3oc2=O)cc1OC`, the Potency result was “inactive”. For `CCN(CC)S(=O)(=O)c1cc(NC(=O)C2CC(=O)N(Cc3ccccc3)C2)ccc1Cl` (stereo unspecified) the value was “inactive”. For `CCN1CCN(c2ccc(S(=O)(=O)N3CCCCC3)cc2NC(=O)c2ccc([N+](=O)[O-])o2)CC1`, the Potency was 28.2 µM (active). Then `COc1ccc(CNc2cccc3[nH]c(C(F)(F)F)nc23)cc1OC`, with “inactive”; and `O=C(NC(=S)N1CCN(c2ccc(Cl)cc2[N+](=O)[O-])CC1)c1cccs1`, with 17.8 µM (active).

On to `N#Cc1c(-c2ccccc2F)cc(C2CC2)nc1SCC(=O)c1cccs1`, for which the Potency entry was “inactive”.

For `Cc1nc(C)c(C(=O)OCC(=O)Nc2ccccc2)s1`, the Potency result was “inactive”.

As to `Cc1occc1C(=O)N1CCC2(CCCN(Cc3ccc(F)c(F)c3)C2)C1` (stereo unspecified), the Potency entry is “inactive”.

For the compound `CN(C)CCCNC(=O)c1cc2sc3ccccc3c2s1`, the Potency result was “inactive”. Then `O=C(C[C@H]1C/C=C\C[C@@H](NC(=O)OCC2c3ccccc3-c3ccccc32)C(=O)O[C@@H](c2ccccc2)CNC1=O)N[C@H](CO)Cc1ccccc1`, with 31.6 µM (active); and `Cn1c(-c2c(N)n(C3CCCC3)c3nc4ccccc4nc23)nc2ccccc21`, with “inactive”. Consider `O=C(Oc1ccc(Cl)c2cccnc12)c1cccnc1`, for which the Potency result is “inactive”. Consider `COc1ccc(-c2c(C)n[nH]c2-c2ccc(OC)c(C)c2O)cc1`, for which the Potency was 39.8 µM (active). In the case of `C/N=c1\scc(C)n1/N=C/c1cc(Br)c(O)c(Br)c1`, the Potency entry is “inactive”. As for `COc1ccc(C)cc1N(C(=O)c1ccccc1F)c1nc2ccccc2s1`, the Potency entry is “inactive”.

As to `Cc1cc(C)nc(N(C#N)Cc2ccc(Cl)cc2)n1`, the Potency result is “inactive”. Then `CCOc1ccc(OCC)c(NC(=O)CN(c2ccc(C)cc2)S(=O)(=O)c2c(C)n[nH]c2C)c1`, with 35.5 µM (active); and `CCCCCc1cc(=O)oc2c(C(CCN3CCCC(C)C3)c3ccc(OC)cc3)c(OC)cc(OC)c12` (stereo unspecified), with 31.6 µM (active). Then `CC1(C)CNc2cc([N+](=O)[O-])ccc2S1`, with “inactive”. Regarding `COC(=O)[C@@]1(Cc2ccc(F)cc2)[C@H]2c3cc(C(=O)N4CCCC4)n(CC4CC4)c3C[C@H]2CN1C(=O)c1ccccc1`, the Potency was 39.8 µM (active).

`COc1cc(OC)c(OC)cc1/C=C1\Oc2cc(OCC(=O)N3Cc4ccccc4C[C@H]3C(=O)O)ccc2C1=O`: the Potency result is “inactive”. For `O=C(c1ccco1)[C@@H]1[C@@H]2C(=O)N(c3ccc(F)cc3)C(=O)[C@@H]2[C@H]2C=Cc3ccccc3N21`, the Potency result is “inactive”. `COc1cc(Br)cc(/C=N/NC(=O)Cc2ccccc2)c1O`: the Potency entry was “inactive”. Take `COc1ccc2c(c1)c(=Cc1ccc(N(C)C)cc1)c1cc(-c3ccccc3)[n+](C)n12`: the Potency was 17.8 µM (active).

With `COC(=O)c1ccc(C2C(C#N)=C(N)Oc3cc(O)ccc32)cc1` (stereo unspecified), the Potency result was “inactive”.

Take `CN(C)c1ccnc2sc(C(=O)c3ccc(Br)cc3)c(N)c12`: the Potency result was “inactive”.

Regarding `c1ccn2c(c1)nc1c2nc2ccccn21`, the Potency result is “inactive”. In the case of `Nc1[nH]cnc2c(C3OC(CO)C(O)C3O)cnc1-2` (stereo unspecified), the Potency was 0.299 µM (active). For `COC(=O)C1=CN(Cc2cccs2)C=C(C(=O)OC)C1c1cccc(O)c1` the value was “inactive”. Then `CC(C(=O)NC1CCCCC1)N(Cc1ccc(F)cc1)C(=O)c1snc(C(N)=O)c1N` (stereo unspecified), with “inactive”; and `Cc1ccc(Nc2nc(-c3ccccc3)cs2)nc1`, with “inactive”. For `Cc1[nH]n(-c2nc(-c3ccc(Cl)cc3)cs2)c(=O)c1N=Nc1ccc(O)cc1` the value was 26.7 µM (active); for `O=C1CCCCC/C1=N/Nc1ccc(OCc2ccccc2)cc1`, “inactive”. `COc1cccc(/C=C2/CCC(CN(C)C)C2=O)c1` (stereo unspecified): the Potency is 9.47 µM (active). As to `O=C(NC(=S)N1CCN(c2ccc(C(F)(F)F)cc2[N+](=O)[O-])CC1)c1cccs1`, the Potency is 39.8 µM (active). On to `CN1CCN(Cc2c(O)ccc3cc(-c4ccccn4)c(=O)oc23)CC1`, for which the Potency entry is “inactive”. For `O=C1CCN2C=Nc3cccc4ccc1c2c34` the value was “inactive”. On to `CC1CN(c2ccc([N+](=O)[O-])c(NCCOc3ccc(Cl)cc3)c2)CC(C)N1` (stereo unspecified), for which the Potency result is “inactive”. Then `N=c1oc2cc(O)ccc2cc1C(=O)Nc1ccc(Cl)cc1`, with “inactive”; and `Cc1sc(NC(=O)/C=C/c2ccco2)c(C(=O)OC(C)C)c1C`, with “inactive”. Then `O=C(COC(=O)CCSc1ccc(Cl)cc1)NCc1ccccc1`, with “inactive”. For `CN(CCC#N)C(=O)COC(=O)c1ccccc1C(=O)c1ccc(Cl)c([N+](=O)[O-])c1` the value was 29.9 µM (active); for `O=C(O)CCNc1nc(-c2ccccc2)c2cc(Br)ccc2n1`, “inactive”. For `COC(=O)c1ccc(C(=O)OC)c(NC(=S)N2CCN(c3ccccc3F)CC2)c1`, the Potency entry is “inactive”. With `CC1CCN(Cc2c(O)ccc3c2O/C(=C\c2ccco2)C3=O)CC1`, the Potency entry was “inactive”. Consider `O=C(NN/C=C1\C(=O)N(Cc2ccccc2)C(=O)c2ccccc21)c1cccnc1`, for which the Potency result was “inactive”. `COc1cc(C(CC(=O)Nc2ccc(Cl)cn2)N2Cc3ccccc3C2=O)cc(OC)c1OC` (stereo unspecified): the Potency entry was “inactive”. As to `CN1CCN(CCOCCOc2c(Cl)cc(Cl)cc2Cl)CC1`, the Potency result was “inactive”. Turning to `Clc1cccc(Nc2nc(-c3ccncc3)cs2)c1`, the Potency result is “inactive”. For `COc1ccccc1C1c2[nH]c3ccccc3c2CCN1Cc1cnc(C)s1` (stereo unspecified) the value was “inactive”. For `O=C1Nc2ccccc2/C1=C/c1c[nH]c(-c2ccccc2)n1` the value was “inactive”; for `CN(C)/C=N/c1nc2ccccc2nc1N1CCCC1`, “inactive”.

For `CCOC(=O)c1cnc2c(C)cc(Cl)cc2c1N1CCN(C)CC1`, the Potency result was “inactive”. Regarding `O=C(N/N=C/c1sc(=O)n(Cc2ccc(Br)cc2)c1Cl)c1ccco1`, the Potency is 20 µM (active). For `Cc1cc2nc3c(O)nc(S)nc3nc2cc1NC(=O)C(F)(F)F` the value was “inactive”; for `CC1(C)CC(=O)c2cnc(N3CCc4ccccc43)nc2C1`, “inactive”. Consider `Cc1ccc2nc(C3CCCCC3)c(Cc3cccc(Cl)c3)n2c1`, for which the Potency is 39.8 µM (active). As to `CCCN1C(=O)c2cccc3c(N4CCCCC4)ccc(c23)C1=O`, the Potency entry is “inactive”. `c1ccc2c(-c3ccc(OCCN4CCCCC4)cc3)c(-c3ccsc3)sc2c1`: the Potency is 39.8 µM (active).

Consider `Cc1cccn2c(=O)c(C=C(C#N)C#N)c(N3CCN(c4ccccc4)CC3)nc12`, for which the Potency entry is “inactive”. Consider `CN(C)CCCN1C(=O)c2cccc3c(Br)ccc(c23)C1=O`, for which the Potency entry is “inactive”.

In the case of `COc1ccc(/C=c2\s/c(=C(/C#N)C(=O)NCc3ccco3)n(-c3ccccc3)c2=O)cc1`, the Potency entry is “inactive”. Consider `CCc1ccccc1N1C(=O)[C@@H]2Cc3ccccc3CN2C1=O`, for which the Potency result was “inactive”. `CCc1ccc(C2=CC(c3cc(Br)ccc3F)n3ncnc3N2)cc1` (stereo unspecified): the Potency result was “inactive”. With `Cn1c(C(=O)N2CCc3ccccc3C2)cc2c(=O)n3ccccc3nc21`, the Potency entry was “inactive”.

For the compound `COc1ccc(Cc2n[nH]c(=S)n(N)c2=O)cc1`, the Potency result was “inactive”. For `Cn1c(S(=O)(=O)c2ccc([N+](=O)[O-])cc2)nc(Br)c1Br` the value was “inactive”. With `O=C(CCl)Nc1ccc(S(=O)(=O)NC2=NCCCCC2)cc1`, the Potency is 13.4 µM (active). Then `COc1cccc(/C=C/c2nc(C#N)c(NCC(C)C)o2)c1`, with “inactive”; and `CN(C)c1ccc(/C=C/C=N/Nc2nc(N3CCOCC3)nc(N3CCOCC3)n2)cc1`, with “inactive”; and `O=C1OCCN1C(=O)[C@H]1[C@H](c2ccccc2)C(c2ccccc2)=NN1c1ccc(Br)cc1`, with “inactive”. Then `CCOc1cc(C(=O)O)ccc1OCCOc1ccccc1`, with “inactive”; and `Cc1nc2ccccc2c2oc(C(=O)NCC3COc4ccccc4O3)cc12` (stereo unspecified), with 35.5 µM (active); and `CCOC(=O)N1CCC2(CC1)C(C#N)=C(N)Oc1c2sc2nc(C)cc(C)c12`, with 25.1 µM (active). For the compound `COc1ccc(CNc2nc3ccccc3n2C(C)C)c(O)c1`, the Potency entry is “inactive”. Take `Cc1ccc(Cn2c(=N)n(CC(=O)c3ccc([N+](=O)[O-])cc3)c3ccccc32)cc1`: the Potency was 22.4 µM (active). With `CCN(CC(=O)NCc1cccs1)C(=O)c1ccccc1F`, the Potency entry is “inactive”. For `CC(C)Cn1nc(NC(=O)c2cccc(Cl)c2)c2cc3ccccc3nc21` the value was “inactive”; for `Cc1cc(C(=O)CCl)c(C)n1-c1cccc(S(=O)(=O)N2CCOCC2)c1`, 21.2 µM (active); for `Cc1ccc(S(=O)(=O)c2cc3ccccc3oc2=O)cc1`, “inactive”.

`C[C@@H](NC(=O)c1[nH]cnc1C(=O)N[C@@H](Cc1ccccc1)C(=O)OC(C)(C)C)c1ccccc1`: the Potency is 35.5 µM (active). For `COc1cccc(C(=O)Oc2c(Br)cc(Br)cc2/C=N/NC(=O)c2cc(C)[nH]n2)c1`, the Potency entry was “inactive”. Consider `COc1c(C)cc(Br)cc1C(=O)Nc1ccccc1N1CCN(C(=O)c2ccccc2)CC1`, for which the Potency result was “inactive”. Then `N#Cc1ccc(/C=C/C(=O)c2cccnc2)cc1`, with 25.1 µM (active). `CCn1c(=O)cc(SCC(=O)N2CCN(c3cc(C)ccc3C)CC2)c2ccccc21`: the Potency was 35.5 µM (active). Then `CC1(C(=O)Nc2cccc3cccnc23)CCN1Cc1ccc(-c2ccccc2)o1` (stereo unspecified), with 6.31 µM (active); and `CCCCCCc1cc2cc(S(=O)(=O)c3ccc(C)cc3)c(=O)oc2cc1O`, with “inactive”.
